± gives the standard deviation.

One assay has as its target T1, HaloTag-ATRX ADD domain (163-292).
T1 chain: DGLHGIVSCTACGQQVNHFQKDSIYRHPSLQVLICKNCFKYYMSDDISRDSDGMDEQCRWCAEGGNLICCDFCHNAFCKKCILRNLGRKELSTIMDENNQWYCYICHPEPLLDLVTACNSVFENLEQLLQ
The experiment in a line: peptide microarray binding signal (635 nm), min-max normalized on array (fraction of array maximum); higher = stronger binding. The note with it: peptide region: Unmod H2B variant; binder concentration: 50 nM. The gist of the method: (§1)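 Two probe formats were used for 1 h at 4°C: biotin-labelled HaloTag reader fusions (10 nM to 1 μM) with streptavidin-Alexa Fluor 647, and rabbit histone antibodies (1:10,000 to 1:2,000) with anti-rabbit Alexa 647. Both were applied to nitrocellulose arrays of histone 13-mer peptide–cellulose conjugates printed in triplicate with a Cy3 tracer and blocked overnight at 4°C. Signal was read at 635 nm and misprints at 532 nm on an Axon GenePix 4000B. Binding signal is expressed as the triplicate-spot mean intensity, min-max scaled for each library.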
On to PEVSSKGATISKK [Unmod H2B variant P E V S S K G A T I S K K], for which the “peptide microarray binding signal” value came to 0.0052 ± 0.00018.

For the molecule PEPSKSAPAPKKG [Unmod H2B variant P E P S K S A P A P K K G], the “peptide microarray binding signal” value is 0.00618 ± 0.00016.

Regarding PKKGSKKAVTKAQ [Unmod H2B variant P K K G S K K A V T K A Q], the “peptide microarray binding signal” value was 0.00561 ± 0.00027.

Staying with this assay, now noted: peptide region: Unmod H2B variant; binder concentration: 500 nM.
Consider PEVSSKGATISKK [Unmod H2B variant P E V S S K G A T I S K K], for which the “peptide microarray binding signal” value came out at 0.00605 ± 0.00026.

For PEPSKSAPAPKKG [Unmod H2B variant P E P S K S A P A P K K G], the “peptide microarray binding signal” value stood at 0.0115 ± 0.0012.

Take PKKGSKKAVTKAQ [Unmod H2B variant P K K G S K K A V T K A Q]: the “peptide microarray binding signal” value came to 0.008048 ± 4.3e-05.

In a further assay the target is HaloTag-ING2 PHD (mouse Ing2 200-280). Described as above. Particulars: peptide region: Unmod H2B variant; binder concentration: 10 nM. The method, boiled down: as §1
For PEVSSKGATISKK [Unmod H2B variant P E V S S K G A T I S K K], the “peptide microarray binding signal” value stood at 0.003103 ± 3e-05.

On to PEPSKSAPAPKKG [Unmod H2B variant P E P S K S A P A P K K G], for which the “peptide microarray binding signal” value worked out at 0.00406 ± 0.00015.

Consider PKKGSKKAVTKAQ [Unmod H2B variant P K K G S K K A V T K A Q], for which the “peptide microarray binding signal” value was determined as 0.00275 ± 0.00016.

Still in this assay, the particulars now being: peptide region: Unmod H2B variant; binder concentration: 100 nM.
With PEVSSKGATISKK [Unmod H2B variant P E V S S K G A T I S K K], the “peptide microarray binding signal” value was found to be 0.00468 ± 0.00025.

As to PEPSKSAPAPKKG [Unmod H2B variant P E P S K S A P A P K K G], the “peptide microarray binding signal” value worked out at 0.0137 ± 0.0011.

Take PKKGSKKAVTKAQ [Unmod H2B variant P K K G S K K A V T K A Q]: the “peptide microarray binding signal” value was 0.00354 ± 0.00011.

Another assay addresses anti-H3K4me3 antibody ab8580. The description is as above. Particulars: peptide region: Unmod H2B variant; binder concentration: 1:2,000 dilution. The method, boiled down:
as §1
In the case of PEVSSKGATISKK [Unmod H2B variant P E V S S K G A T I S K K], the “peptide microarray binding signal” value is 0.00051 ± 1.5e-05.

For PEPSKSAPAPKKG [Unmod H2B variant P E P S K S A P A P K K G], the “peptide microarray binding signal” value stood at 0.000963 ± 6.3e-05.

In the case of PKKGSKKAVTKAQ [Unmod H2B variant P K K G S K K A V T K A Q], the “peptide microarray binding signal” value came to 0.000378 ± 7.7e-06.

Staying with this assay, now noted: peptide region: Unmod H2B variant; binder concentration: 1:10,000 dilution.
For PEVSSKGATISKK [Unmod H2B variant P E V S S K G A T I S K K], the “peptide microarray binding signal” value was 0.000742 ± 1.3e-05.

In the case of PEPSKSAPAPKKG [Unmod H2B variant P E P S K S A P A P K K G], the “peptide microarray binding signal” value worked out at 0.00126 ± 9.4e-05.

Consider PKKGSKKAVTKAQ [Unmod H2B variant P K K G S K K A V T K A Q], for which the “peptide microarray binding signal” value was found to be 0.000628 ± 6.7e-06.

The target in another assay is anti-H3K9me3 antibody ab8898. The description is as above. The note with it: peptide region: Unmod H2B variant; binder concentration: 1:2,000 dilution. The gist of the method:
as §1
In the case of PEVSSKGATISKK [Unmod H2B variant P E V S S K G A T I S K K], the “peptide microarray binding signal” value was determined as 0.000362 ± 1.3e-05.

With PEPSKSAPAPKKG [Unmod H2B variant P E P S K S A P A P K K G], the “peptide microarray binding signal” value amounted to 0.000453 ± 7.5e-06.

Consider PKKGSKKAVTKAQ [Unmod H2B variant P K K G S K K A V T K A Q], for which the “peptide microarray binding signal” value came to 0.000196 ± 2.1e-06.

Staying with this assay, now noted: peptide region: Unmod H2B variant; binder concentration: 1:10,000 dilution.
In the case of PEVSSKGATISKK [Unmod H2B variant P E V S S K G A T I S K K], the “peptide microarray binding signal” value came to 0.000634.

Turning to PEPSKSAPAPKKG [Unmod H2B variant P E P S K S A P A P K K G], the “peptide microarray binding signal” value is 0.000923 ± 9.6e-06.

Take PKKGSKKAVTKAQ [Unmod H2B variant P K K G S K K A V T K A Q]: the “peptide microarray binding signal” value turned out to be 0.000577 ± 6.2e-06.

The target of another assay is T1, HaloTag-ATRX ADD domain (163-292). Described as above. The note with it: peptide region: Unmod H2A variant; binder concentration: 50 nM. The gist of the method:
as §1
Regarding VTIAQGGVLPNIQ [Unmod H2A variant V T I A Q G G V L P N I Q], the “peptide microarray binding signal” value came to 0.0238 ± 0.001.

Consider GVLPNIQAVLLPK [Unmod H2A variant G V L P N I Q A V L L P K], for which the “peptide microarray binding signal” value stood at 0.0417 ± 0.0058.

The same assay, now with this note: peptide region: Unmod H2A variant; binder concentration: 500 nM.
VTIAQGGVLPNIQ [Unmod H2A variant V T I A Q G G V L P N I Q]: the “peptide microarray binding signal” value is 0.0447 ± 0.00046.

Consider GVLPNIQAVLLPK [Unmod H2A variant G V L P N I Q A V L L P K], for which the “peptide microarray binding signal” value amounted to 0.0254 ± 0.026.

The target in a further assay is HaloTag-ING2 PHD (mouse Ing2 200-280). The assay is described as above. The note with it: peptide region: Unmod H2A variant; binder concentration: 10 nM. The gist of the method: as §1
Take VTIAQGGVLPNIQ [Unmod H2A variant V T I A Q G G V L P N I Q]: the “peptide microarray binding signal” value is 0.0169 ± 0.00042.

Regarding GVLPNIQAVLLPK [Unmod H2A variant G V L P N I Q A V L L P K], the “peptide microarray binding signal” value is 0.0142 ± 0.0058.

Staying with this assay, now noted: peptide region: Unmod H2A variant; binder concentration: 100 nM.
With VTIAQGGVLPNIQ [Unmod H2A variant V T I A Q G G V L P N I Q], the “peptide microarray binding signal” value was found to be 0.0193 ± 0.0019.

As for GVLPNIQAVLLPK [Unmod H2A variant G V L P N I Q A V L L P K], the “peptide microarray binding signal” value worked out at 0.0437 ± 0.0091.

In another assay the target is anti-H3K4me3 antibody ab8580. Described as above. Particulars: peptide region: Unmod H2A variant; binder concentration: 1:2,000 dilution. The method, boiled down: as §1
Turning to VTIAQGGVLPNIQ [Unmod H2A variant V T I A Q G G V L P N I Q], the “peptide microarray binding signal” value was 0.00821 ± 0.007.

As for GVLPNIQAVLLPK [Unmod H2A variant G V L P N I Q A V L L P K], the “peptide microarray binding signal” value is 0.000944 ± 0.00025.

Still in this assay, the particulars now being: peptide region: Unmod H2A variant; binder concentration: 1:10,000 dilution.
For VTIAQGGVLPNIQ [Unmod H2A variant V T I A Q G G V L P N I Q], the “peptide microarray binding signal” value was found to be 0.00451 ± 0.0005.

Take GVLPNIQAVLLPK [Unmod H2A variant G V L P N I Q A V L L P K]: the “peptide microarray binding signal” value came to 0.0081 ± 0.0012.

In a further assay the target is anti-H3K9me3 antibody ab8898. The assay is described as above. Particulars: peptide region: Unmod H2A variant; binder concentration: 1:2,000 dilution. The method, boiled down: as §1
As to VTIAQGGVLPNIQ [Unmod H2A variant V T I A Q G G V L P N I Q], the “peptide microarray binding signal” value is 0.00338 ± 0.00037.

For the molecule GVLPNIQAVLLPK [Unmod H2A variant G V L P N I Q A V L L P K], the “peptide microarray binding signal” value was 0.00384 ± 0.00031.

Staying with this assay, now noted: peptide region: Unmod H2A variant; binder concentration: 1:10,000 dilution.
On to VTIAQGGVLPNIQ [Unmod H2A variant V T I A Q G G V L P N I Q], for which the “peptide microarray binding signal” value came to 0.00306.

Turning to GVLPNIQAVLLPK [Unmod H2A variant G V L P N I Q A V L L P K], the “peptide microarray binding signal” value came out at 0.0113 ± 0.0018.

(Values after the supplement of paper PMC4022240.)
